Only a selection was taken, and hits are over-represented in it overall.
ST2 inh – blocks human ST2 binding to IL-33 | Q01638 | 78,000 compounds, 2.3% hits | AID 1259354 | AlphaLISA ST2-Fc/biotin-IL-33 interaction, 1 h | inhibition, % for hits at 17 µM; in the data active means inhibition above about 30%
* = called active by the depositor; i = inactive; ! = not confirmed by another sample.

SMILES | ST2 inh
CCc1ccc(N=Cc2cc(Br)ccc2O)cc1 | 36.0%*
O=C(NCCc1ccccc1)c1cccn1-c1nnc(N2CCCCC2)s1 | i
c1ccc(CNc2nc(-c3ccccn3)cs2)cc1 | 36.0%*
COc1ccc(NC(=O)COc2ccccc2)c([N+](=O)[O-])c1 | i
CC(C)Cn1cnc2c(N)nc3ccccc3c21 | 41.0%*
COc1ccc(N=Cc2cc(Br)cc(Br)c2O)c(OC)c1 | i
COC(=O)c1ccc(CSc2nc3c(c(=O)n2-c2ccc(C)cc2)SCC3)o1 | i
Cc1ccc(NC(=O)CCCn2nc([N+](=O)[O-])c(Cl)c2C)cc1 | i
COC(=O)c1c(C)oc2cc(Br)c(OCC(=O)OCc3ccccc3)cc12 | i
CC(=O)N1c2c(cc(Br)cc2S(=O)(=O)N2CCC(C)CC2)CC1C (stereo unspecified) | i
O=[N+]([O-])c1ccc(N2CCN(Cc3ccoc3)CC2)cc1 | i
CC(=O)Nc1ccc(S(=O)(=O)Nc2ccc(C(C)C)cc2)cc1 | i
O=C(c1ccc(Oc2ccccc2)o1)N1CC(c2cccnc2)C1 | i
Cc1ccc(NC(=O)c2ccc(Cl)cc2Cl)cc1[N+](=O)[O-] | i
CC(C)(C)C1=CC(=O)c2c(ccc(C(C)(C)C)c2O)C1=O | 65.0%*
COc1cc(NC(=O)c2ccc([N+](=O)[O-])cc2)c(OC)cc1NC(C)=O | i
CNCc1cc(-c2ccc(S(C)(=O)=O)cc2)ccc1OC | i
COc1ccc(N=c2scc(-c3ccc(I)cc3)n2CCO)cc1 | 55.0%*
COc1ccccc1NC(=O)C1=C(C)Nc2nnnn2C1c1ccccc1[N+](=O)[O-] (stereo unspecified) | i
O=C(O)C1CCCCC1C(=O)Nc1ccc(S(=O)(=O)Nc2nccs2)cc1 (stereo unspecified) | i
Nc1ccccc1C(c1ccc(O)cc1)c1ccc(O)cc1 | i
CC1=NN(c2ccc(F)cc2)C(=O)/C1=C/c1ccc(N(C)C)c([N+](=O)[O-])c1 | i
COc1ccc(/C=C2\C(=O)Nc3ccc(Br)cc32)cc1O | i
CN1CC2(CCCN(C(=O)c3cnc4c(c3)nnn4C)CC2)OC1=O (stereo unspecified) | i
CCn1c(CCNC(=O)C(C)(C)C)nc2ccccc21 | i
SMILES | ST2 inh
Cn1c(=O)c2c(ncn2CC(=O)Nc2ccccn2)n(C)c1=O | i
COC(=O)c1ccc(N2CCN(C(=O)c3cn(Cc4ccccc4C)nn3)CC2)cc1 | i
CN(C)c1ccc(/C=C2\N=C(c3cccc([N+](=O)[O-])c3)OC2=O)cc1 | i
CCCn1ncc(C(=O)N2CCCN(S(C)(=O)=O)CC2)c1C | i
CCCCN(CCCC)S(=O)(=O)c1ccc(C(=O)Nc2nnc(-c3ccc(F)cc3)o2)cc1 | i
Cc1ccc(C23C[C@@H]4C[C@@H](CC(O)(C4)C2)C3)cc1[N+](=O)[O-] | 44.0%*
O=C1c2ccccc2C(=O)C1c1ccc(-c2ccccc2)cc1 | i
O=C(c1cc2ccccc2oc1=O)n1cc(Br)cn1 | i
NC(=O)COc1ccc(CN2CC[C@@]3(O)CCCC[C@H]3C2)cc1Cl | i
Cn1cnc2cc(NCc3ccccc3Cl)ccc21 | i
O=[N+]([O-])c1ccc(O)c(CN2CCCCCCC2)c1 | i
CCOC(=O)c1oc2ccc(S(=O)(=O)N3CCCC(C)C3)cc2c1C (stereo unspecified) | i
CC(=O)c1ccc(NC(=O)c2cccc(Cl)c2)cc1 | i
O=C(c1ccccc1)N1CC[C@H](c2nnc(-c3ccccc3)o2)C1 | i
Cc1onc(-c2ccccc2)c1C(=O)Nc1cccc(NC(=O)c2c(-c3ccccc3)noc2C)n1 | i
CC(=O)Oc1ccc2c(=O)c(-c3csc(-c4ccccc4)n3)coc2c1 | i
CCOc1ccc2c(=O)c(-c3ccccc3)c(C(F)(F)F)oc2c1C | i
COc1ccccc1N1C(=O)CC(N2CCOCC2)C1=O (stereo unspecified) | i
Cc1ccc(-n2c(SCc3ccc(F)cc3)nc3c(c2=O)SCC3)cc1 | 31.0%*!
Cc1ccc(N2NC(=O)/C(=C/c3ccc(Cl)cc3Cl)C2=O)cc1Cl | i
CNC(=O)C(C)N(C)Cc1nnc(CC2CCNCC2)n1-c1ccccc1 (stereo unspecified) | 30.0%*
CN(C)S(=O)(=O)c1cc([N+](=O)[O-])ccc1N1CCCCCC1 | i
Cc1c(Cl)cccc1NC(=O)CN1CCCN(Cc2cccc(F)c2)S1(=O)=O | i
COc1ccc(N2C(=O)C(N3C(=O)c4ccccc4C3=O)C2c2cccc(OC)c2)cc1 (stereo unspecified) | i
COCc1cc(C)nc(SCC(=O)c2ccc(Cl)cc2)c1C#N | 30.0%*!
COCc1nc(CNC(=O)c2c(C)c3cccc(C)c3n2C)no1 | i
COc1ccc(/C=c2\sc3n(c2=O)CN(c2cccc(F)c2)CN=3)cc1 | 35.0%*
C[C@@H]1C(=O)O[C@H]2[C@H]1CC[C@@]1(C)Cc3sc(Nc4ccc(C(=O)O)cc4)nc3[C@@H](C)[C@H]21 | 85.0%*
COc1ccc(N2CCN(Cc3nc4c(c(=O)[nH]c(=O)n4C)n3CC(N)=O)CC2)cc1 | i
CN(C)c1nc2ncnc(SCC(=O)Nc3ccc(Cl)cc3)c2s1 | i

Compound activity from PubChem BioAssay.
